# Unmarked numbers belong to inactive results. Inconclusive results are not listed. Entries that show only a call come without a potency. The source made the active and inactive calls. Unless noted, calls follow the shape of the dose curve; as a rule, active = well fitted curve in the direction sought with a large enough effect; inconclusive = small, poorly fitted or top-dose-only effect, or another doubt; inactive = no such curve, though single readings can be large; an effect the other way counts as inactive or inconclusive.
# How the values were obtained:
# [1] = biological target: Cytochrome P450 1A2 (Homo sapiens) (UniProt P05177); test: p450-cyp1a2 (AID 410; calls by dose curve; also: potency is read from the fitted curve at half-maximal effect)
# Method in brief: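 Luminescent readout of luciferin formed from Luciferin-ME by human CYP1A2; data normalized against complete inhibition by 57 uM furafylline. Enzyme 20nM, substrate 100uM at Km, 100mM KPO4 buffer, 60 min reaction at room temperature.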
# [2] = NFAT Signaling Pathway (AID 444; active = well fitted curve in either direction with a large enough effect, not every such curve was filed as active;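 also: carbachol stimulus at about its EC50 of 1 µM final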); details: Jurkat NFAT-bla M1, carbachol, beta-lactamase ratio, 5 h; at 17.2 µM (top of the series) unless noted
# Method in brief: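 Read-out: CCF4 FRET ratio (460 nm/530 nm) after 1 h RT dye loading, used for %activity and AC50 from titration series. Cells: Jurkat NFAT-β-lactamase/M1 line, treated with compound plus 1 uM carbachol for 5 h, 37 °C.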
# [3] = Stat Signaling Pathway (AID 446; active = well fitted curve in either direction with a large enough effect, not every such curve was filed as active;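 also: ME-180 cervical cancer cells given 40 pM IL-6 alongside compound; SIE-controlled beta-lactamase reporter measured as 460/530 nm FRET emission ratio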); details: ME-180 SIE beta-lactamase reporter, IL-6 stimulated, 5 h; at 17.2 µM (top of the series) unless noted
# Method in brief: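 Screening format detects activators and inhibitors alike: ME-180 SIE-bla cells stimulated at 40 pM IL-6 for 5 hrs with compound, then dual-emission beta-lactamase read at 405 nm excitation.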
# [4] = biological target: Glucocorticoid receptor (Homo sapiens) (UniProt P04150); test: GR-GFP Redistribution (AID 450;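 active = compounds whose dose series gives a full or clear partial fitted curve of increased nuclear translocation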; also: potency is read from the fitted curve at half-maximal effect)
# [5] = biological target: Glucocorticoid receptor (Homo sapiens) (UniProt P04150); test: GR-EFC Redistribution (AID 451; calls by dose curve; also: potency is read from the fitted curve at half-maximal effect); details: CHO-K1 GR-EFC translocation, beta-gal luminescence, 2 h
# Method in brief: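 Translocation of GR-ED fusion to nuclear EA restores b-gal, read by luminescence after 1 h room-temperature detection. Engineered CHO-K1 biosensor cells, 1,000/well, exposed 2 h at 37 C to titrations up to 46 uM final.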
# [6] = biological target: Mitogen-activated protein kinase 10 (Mus musculus) (UniProt Q61831); test: JNK3 AlphaScreen Assay (AID 530; active = well fitted curve in either direction with a large enough effect, not every such curve was filed as active;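 also: kinase came from lysate of stimulated human HepG2 cells; signal reports phosphorylation of biotinylated GST-cJun 1-79 at Ser73 with 10 µM ATP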)
# Method in brief: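 Compound titrations were preincubated 15 minutes at room temperature with substrate, antibody and pre-activated JNK3-containing HepG2 lysate. Reactions were started with 10 uM ATP and stopped with EDTA-containing bead buffer for AlphaScreen detection.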
# [7] = biological target: 3',5'-cyclic-AMP phosphodiesterase 4B (Homo sapiens) (UniProt Q07343); test: qHTS Assay for Inhibitors of PDE-IV (AID 607; active = well fitted activation curve with a large enough effect in the main read-out, with a control signal flat, not every such curve was filed as active)
# Method in brief: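 The readout is membrane depolarisation from a cAMP-sensing CNG channel, detected with a potential dye at ex 535/em 590. Cells were HEK293-derived (endogenous PDE-IV) at 1000 cells/well, titrated up to 22.9 uM final.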
# [8] = biological target: Guanine nucleotide-binding protein G(i) subunit alpha-1 (Homo sapiens) (UniProt P63096); test: qHTS Assay for Inhibitors of RGS12 GoLoco Motif Activity (Green Fluorophore) (AID 879);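 also: negative values mean loss of peptide binding seen as reduced polarization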
# Method in brief: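 Fluorescence polarization assay: 50 nM Gαi1 with 10 nM FITC-labeled RGS12 GoLoco peptide in 10 mM Tris pH 7.5, 150 mM NaCl, 0.1 mM GDP, 0.05% NP40, 10 min at room temperature with compound.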
# [9] = Confirmation and Secondary Assay for Modulators of Hemoglobin Beta Chain Splicing at IVS2 654 locus (AID 910);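 also: HeLa cells stably carrying EGFP split by mutant beta-globin IVS2-654 intron; per-well total GFP intensity by laser scanning cytometry after 2-day treatment; potency is read from the fitted curve at half-maximal effect; potency of activators that raise GFP signal by restoring correct splicing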
# Method in brief: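 Readout: per-well total peak green fluorescence (488 nm ex, 500–520 nm em) from objects 5–250 µm, reflecting correct splicing of an EGFP-654 reporter. Compounds were applied for 2 days at 37 °C to overnight-plated HeLa EGFP-654 cells; controls were DMSO and 500 nM IVS2-654 PNA.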
# [10] = qHTS Assay for Identification of Small Molecule Agonists for Hypoxia Response Element Signaling Pathway (AID 914; active = well fitted activation curve with a large enough effect in the signal ratio, with a control signal flat, not every such curve was filed as active; the % refers to the signal ratio; also: potency is read from the fitted curve at half-maximal effect); details: ME-180 HRE-bla reporter, beta-lactamase ratio, CoCl2, 17 h; activation: active compounds read high
# Method in brief: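 Cells were plated overnight, pin-dosed with compound in a titration series, co-stimulated with EC50 CoCl2 and incubated 17 hours at 37 degrees Celsius. CCF4 substrate was then loaded, and AC50 values came from the 460nm/530nm ratio.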
# [11] = qHTS Assay for Identification of Small Molecule Agonists for Thrombopoietin (TPO) Signaling Pathway (AID 917)
# Method in brief: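 Reporter: GpIIb promoter–luciferase in murine Ba/F3 expressing human TPO receptor. Pre-starved of IL-3 overnight; compounds with 26 pM TPO, 24 hrs, 37 C/5% CO2; luminescence read.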
# [12] = Confirmation and Secondary Assay for Modulators of Hemoglobin Beta Chain Splicing at IVS2 705 locus (AID 930);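 also: GFP fluorescence per well restored by corrected splicing of the IVS2-705 intron in EGFP; potency is read from the fitted curve at half-maximal effect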
# Method in brief: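 Splice-correction reporter: EGFP cDNA split by beta-globin intron 2 bearing the 705 mutation, stably in HeLa. Compound incubation 2 days, 37C; fluorescent objects 5-250 µm summed per well.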
# [13] = biological target: Muscarinic acetylcholine receptor M1 (Rattus norvegicus) (UniProt P08482); test: qHTS Assay for Antagonists of Acetylcholine Muscarinic M1 Receptor: Kinetic Measurement of Intracellular Calcium Response (AID 943);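 also: Fluo-4 calcium signal as peak divided by basal fluorescence over 4 min; nearly all actives have a fitted effect of over 75% in size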
# Method in brief: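 Rat M1-CHO cells, 2000/well, overnight → Fluo-4 no-wash dye with probenecid, 1 h 37C → compound 10 min, room temp → basal read 6 s → carbachol EC80 (100 nM) → 4 min kinetic read; peak/basal.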
# [14] = biological target: Pyruvate kinase (Leishmania mexicana) (UniProt Q27686); test: qHTS Validation Assay for Inhibitors of Leishmania Mexicana Pyruvate Kinase (AID 945)
# Method in brief: (§1)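 The enzyme is a highly purified E451W mutant of LmPYK used at 0.2 nM. It converts 0.5 mM PEP and 0.1 mM ADP over 1 h at room temperature; product ATP is quantified by luciferase luminescence relative to DMSO controls.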
# [15] = biological target: Pyruvate kinase PKM (Homo sapiens) (UniProt P14618); test: qHTS Assay for Activators of Human Muscle Pyruvate Kinase (AID 954; active = well fitted curve in the direction sought with a large enough effect, not every such curve was filed as active)
# Method in brief: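 Reaction: 0.1 nM purified PKM2 with 0.5 mM phosphoenolpyruvate and 0.1 mM ADP, room temperature, 1 h. Readout: luciferase-based ATP luminescence after stop reagent. Activators judged against a 0.3 nM enzyme column.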
# [16] = biological target: Alpha-galactosidase A (Homo sapiens) (UniProt P06280); test: Counterscreen for Glucocerebrosidase Inhibitors: qHTS Assay for Human alpha-Galactosidase at pH 4.5 (AID 992)
# Method in brief: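 Concentration-response curves (0.7 nM to 77 uM final) were modeled with the Hill equation to give AC50. Reactions: 2 nM enzyme, 80 uM fluorogenic alpha-galactoside, pH 4.5 citric acid buffer, 20 min, room temperature.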
# [17] = biological target: alpha-glucosidase (Oryza sativa, rice) (UniProt Q653V4); test: Counterscreen for Glucocerebrosidase Inhibitors: qHTS Assay for Rice alpha-Glucosidase at pH 5.0 (AID 997)
# Method in brief: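 Rice alpha-glucosidase (4 nM final) with 400 uM 4-methylumbelliferyl-alpha-D-glucopyranoside in citrate buffer pH 5.0, 20 min at room temperature, stopped at pH 10; fluorescence 365/440 nm, compounds 0.7 nM–77 uM, AC50 from Hill fits.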
# [18] = AP1 Signaling Pathway (AID 357; active = well fitted curve in either direction with a large enough effect, not every such curve was filed as active;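 also: ME-180 reporter cells stimulated with EGF at its EC50 level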); details: ME-180 (cervical carcinoma) AP-1-bla reporter, EGF-induced, beta-lactamase ratio, 5 h; at 17.2 µM (top of the series) unless noted
# Method in brief: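 In this screen, ME-180 cells in Opti-MEM with 0.5% dialyzed FBS received EC50 EGF and compound titrations for 5 h. AP-1 reporter beta-lactamase was detected via CCF4 ratio, giving AC50 for positive and negative modulators.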
# [19] = biological target: Cytochrome P450 3A4 (Homo sapiens) (UniProt P08684); test: qHTS Assay for Activators of Cytochrome P450 3A4 (AID 885); also: nearly all actives have a fitted effect of over 65% in size
# Method in brief: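 Steps: enzyme/substrate mix dispensed; compound added, 10 min RT; NADPH regeneration solution added, 60 min RT; luciferin detection buffer stops reaction; 20 min later luminescence measured.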
# [20] = biological target: Pyruvate kinase (Leishmania mexicana) (UniProt Q27686); test: qHTS Validation Assay for Activators of Leishmania Mexicana Pyruvate Kinase (AID 959)
# Method in brief: as §1
# [21] = biological target: Cytochrome P450 3A4 (Homo sapiens) (UniProt P08684); test: qHTS Assay for Inhibitors and Substrates of Cytochrome P450 3A4 (AID 884); also: potency is read from the fitted curve at half-maximal effect; nearly all actives have a fitted effect of over 50% in size
# Method in brief: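 20 nM human CYP3A4 with 25 uM Luciferin-PPXE (at KM) in 200 mM KPO4, preincubated 10 min with compound; NADPH regeneration started a 60 min RT reaction. Luciferin detected by luminescence, normalized to 57 uM ketoconazole as full inhibition.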
# [22] = biological target: Cytochrome P450 2D6 (Homo sapiens) (UniProt P10635); test: qHTS Assay for Inhibitors and Substrates of Cytochrome P450 2D6 (AID 891);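 also: luciferin methyl ether substrate demethylated by CYP2D6 with NADPH regeneration; nearly all actives have a fitted effect of over 60% in size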
# Method in brief: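 Human CYP2D6 (5 nM) with 30 uM Luciferin-ME EGE (at Km) in 100 mM KPO4, compound preincubated 10 min, then NADPH regeneration system for 60 min at room temperature. Luciferin read by luminescence; normalized to 1.43 uM quinidine.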
# [23] = qHTS Assay for Identification of Small Molecule Antagonists for NFkB Signaling Pathway (AID 895; active = well fitted inhibition curve with a large enough effect in the signal ratio, with a control signal flat, not every such curve was filed as active; the % refers to the signal ratio)
# Method in brief: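 Beta-lactamase reporter read-out (460 and 530 nm emission ratio, 405 nm excitation, 2 hrs substrate loading RT) after 5 hr stimulation with 10 pM TNF alpha in compound-treated NFkB-bla ME-180 cells in low-serum medium.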
# Chain of Cytochrome P450 1A2 (Homo sapiens) (P05177 whole entry, looked up): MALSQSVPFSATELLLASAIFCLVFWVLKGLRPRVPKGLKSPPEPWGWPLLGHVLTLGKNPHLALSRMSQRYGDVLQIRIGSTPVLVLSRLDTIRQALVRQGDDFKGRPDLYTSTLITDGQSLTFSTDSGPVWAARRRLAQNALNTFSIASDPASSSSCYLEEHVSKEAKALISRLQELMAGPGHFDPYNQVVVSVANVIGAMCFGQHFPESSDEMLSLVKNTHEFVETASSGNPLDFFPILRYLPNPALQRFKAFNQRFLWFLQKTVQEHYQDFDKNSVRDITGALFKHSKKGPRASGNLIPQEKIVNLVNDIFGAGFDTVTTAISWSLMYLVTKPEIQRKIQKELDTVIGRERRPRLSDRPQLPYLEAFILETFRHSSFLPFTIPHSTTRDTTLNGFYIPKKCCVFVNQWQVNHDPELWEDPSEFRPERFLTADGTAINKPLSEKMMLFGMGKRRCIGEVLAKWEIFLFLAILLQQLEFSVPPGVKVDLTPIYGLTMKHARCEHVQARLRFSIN
# Chain of Cytochrome P450 3A4 (Homo sapiens) (P08684 whole entry, looked up): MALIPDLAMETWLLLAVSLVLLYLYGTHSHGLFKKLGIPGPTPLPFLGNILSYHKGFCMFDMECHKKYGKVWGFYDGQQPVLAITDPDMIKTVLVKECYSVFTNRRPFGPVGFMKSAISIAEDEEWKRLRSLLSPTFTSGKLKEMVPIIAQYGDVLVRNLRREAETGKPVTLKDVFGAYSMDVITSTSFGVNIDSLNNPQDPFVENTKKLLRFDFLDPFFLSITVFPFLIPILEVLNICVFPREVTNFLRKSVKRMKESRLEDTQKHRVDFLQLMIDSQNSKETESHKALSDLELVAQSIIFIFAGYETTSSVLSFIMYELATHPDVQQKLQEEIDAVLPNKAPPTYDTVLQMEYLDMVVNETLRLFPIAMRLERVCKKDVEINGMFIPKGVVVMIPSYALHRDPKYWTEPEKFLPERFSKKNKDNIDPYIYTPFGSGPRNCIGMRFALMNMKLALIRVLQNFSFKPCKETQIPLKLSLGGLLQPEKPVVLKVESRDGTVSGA
# Chain of Glucocorticoid receptor (Homo sapiens) (P04150 whole entry, looked up, the tested form may be a part): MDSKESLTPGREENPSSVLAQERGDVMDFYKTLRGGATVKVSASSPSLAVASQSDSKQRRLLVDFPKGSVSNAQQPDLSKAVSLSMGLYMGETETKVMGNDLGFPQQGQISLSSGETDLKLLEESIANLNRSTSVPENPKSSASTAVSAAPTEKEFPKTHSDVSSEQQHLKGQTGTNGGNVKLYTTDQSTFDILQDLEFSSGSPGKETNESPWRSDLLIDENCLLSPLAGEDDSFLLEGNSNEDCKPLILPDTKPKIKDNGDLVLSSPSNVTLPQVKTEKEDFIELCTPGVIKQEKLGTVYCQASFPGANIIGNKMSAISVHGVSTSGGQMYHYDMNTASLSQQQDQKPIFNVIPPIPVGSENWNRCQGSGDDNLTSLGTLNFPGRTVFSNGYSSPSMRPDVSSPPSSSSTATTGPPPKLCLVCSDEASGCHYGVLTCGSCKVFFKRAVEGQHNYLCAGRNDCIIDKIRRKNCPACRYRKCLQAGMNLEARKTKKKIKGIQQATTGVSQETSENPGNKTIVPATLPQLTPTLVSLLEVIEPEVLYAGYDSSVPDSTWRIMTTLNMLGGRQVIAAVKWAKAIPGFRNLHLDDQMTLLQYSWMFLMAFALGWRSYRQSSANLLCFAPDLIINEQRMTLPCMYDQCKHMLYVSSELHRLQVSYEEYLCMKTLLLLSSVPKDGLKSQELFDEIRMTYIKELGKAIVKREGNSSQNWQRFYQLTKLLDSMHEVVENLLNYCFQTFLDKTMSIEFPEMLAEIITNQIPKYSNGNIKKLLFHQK
# Chain of Pyruvate kinase PKM (Homo sapiens) (P14618 whole entry, looked up): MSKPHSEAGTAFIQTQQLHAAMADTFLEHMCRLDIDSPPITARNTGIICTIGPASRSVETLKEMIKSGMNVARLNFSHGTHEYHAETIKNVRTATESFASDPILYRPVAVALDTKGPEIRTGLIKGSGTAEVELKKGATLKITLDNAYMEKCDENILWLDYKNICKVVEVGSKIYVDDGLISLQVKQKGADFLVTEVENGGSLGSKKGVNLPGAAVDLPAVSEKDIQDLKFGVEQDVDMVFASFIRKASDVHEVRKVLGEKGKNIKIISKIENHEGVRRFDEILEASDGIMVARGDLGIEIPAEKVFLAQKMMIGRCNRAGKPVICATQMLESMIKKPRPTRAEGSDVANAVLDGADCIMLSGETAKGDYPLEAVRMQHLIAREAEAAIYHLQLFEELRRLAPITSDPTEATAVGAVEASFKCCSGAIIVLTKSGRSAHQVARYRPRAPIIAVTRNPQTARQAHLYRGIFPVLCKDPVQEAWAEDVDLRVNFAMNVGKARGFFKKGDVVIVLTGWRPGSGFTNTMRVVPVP
# Chain of Alpha-galactosidase A (Homo sapiens) (P06280 whole entry, looked up): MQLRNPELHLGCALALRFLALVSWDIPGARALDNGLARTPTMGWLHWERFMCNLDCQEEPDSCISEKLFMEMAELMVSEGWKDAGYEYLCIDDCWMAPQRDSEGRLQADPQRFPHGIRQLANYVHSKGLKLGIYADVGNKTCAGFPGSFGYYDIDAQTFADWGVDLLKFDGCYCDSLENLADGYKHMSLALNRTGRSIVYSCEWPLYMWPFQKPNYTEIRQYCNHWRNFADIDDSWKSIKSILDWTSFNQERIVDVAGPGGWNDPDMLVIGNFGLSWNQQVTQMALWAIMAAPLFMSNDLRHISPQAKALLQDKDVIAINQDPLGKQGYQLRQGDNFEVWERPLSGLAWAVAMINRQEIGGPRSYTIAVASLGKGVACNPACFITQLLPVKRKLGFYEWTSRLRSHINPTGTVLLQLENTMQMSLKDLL
# Chain of 3',5'-cyclic-AMP phosphodiesterase 4B (Homo sapiens) (Q07343 whole entry, looked up): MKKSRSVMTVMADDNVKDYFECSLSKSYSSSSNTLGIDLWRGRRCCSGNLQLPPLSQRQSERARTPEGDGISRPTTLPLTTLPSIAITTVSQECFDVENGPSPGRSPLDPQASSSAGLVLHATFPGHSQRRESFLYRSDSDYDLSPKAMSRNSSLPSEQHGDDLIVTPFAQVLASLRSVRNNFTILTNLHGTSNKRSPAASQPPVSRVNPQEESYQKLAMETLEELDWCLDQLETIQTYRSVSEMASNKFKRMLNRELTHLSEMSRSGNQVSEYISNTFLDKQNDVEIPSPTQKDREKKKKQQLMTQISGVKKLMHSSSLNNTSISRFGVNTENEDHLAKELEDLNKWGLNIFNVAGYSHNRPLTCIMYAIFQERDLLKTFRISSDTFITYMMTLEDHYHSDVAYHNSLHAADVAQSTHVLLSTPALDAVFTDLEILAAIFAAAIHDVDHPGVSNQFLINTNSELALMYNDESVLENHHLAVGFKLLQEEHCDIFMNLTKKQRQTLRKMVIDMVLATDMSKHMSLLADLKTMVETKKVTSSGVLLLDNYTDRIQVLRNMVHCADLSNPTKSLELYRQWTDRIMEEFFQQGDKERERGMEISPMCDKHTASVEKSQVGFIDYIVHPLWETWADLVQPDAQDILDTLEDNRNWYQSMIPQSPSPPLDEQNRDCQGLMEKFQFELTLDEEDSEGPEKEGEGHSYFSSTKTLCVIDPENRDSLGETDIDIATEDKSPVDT
# Chain of Pyruvate kinase (Leishmania mexicana) (Q27686 2-499 E452W): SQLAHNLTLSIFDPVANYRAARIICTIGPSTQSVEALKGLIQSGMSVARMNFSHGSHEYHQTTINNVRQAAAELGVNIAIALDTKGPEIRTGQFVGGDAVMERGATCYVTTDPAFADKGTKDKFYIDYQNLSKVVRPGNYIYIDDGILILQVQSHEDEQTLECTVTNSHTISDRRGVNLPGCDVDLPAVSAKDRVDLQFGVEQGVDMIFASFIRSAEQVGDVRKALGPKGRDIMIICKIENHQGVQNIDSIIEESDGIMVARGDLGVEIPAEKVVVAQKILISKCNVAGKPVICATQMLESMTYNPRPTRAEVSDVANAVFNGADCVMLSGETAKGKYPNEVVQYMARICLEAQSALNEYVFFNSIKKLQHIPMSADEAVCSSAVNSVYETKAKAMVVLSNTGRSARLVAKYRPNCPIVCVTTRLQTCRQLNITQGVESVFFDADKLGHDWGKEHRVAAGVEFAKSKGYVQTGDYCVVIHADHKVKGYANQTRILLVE
# Chain of Guanine nucleotide-binding protein G(i) subunit alpha-1 (Homo sapiens) (P63096 whole entry, looked up): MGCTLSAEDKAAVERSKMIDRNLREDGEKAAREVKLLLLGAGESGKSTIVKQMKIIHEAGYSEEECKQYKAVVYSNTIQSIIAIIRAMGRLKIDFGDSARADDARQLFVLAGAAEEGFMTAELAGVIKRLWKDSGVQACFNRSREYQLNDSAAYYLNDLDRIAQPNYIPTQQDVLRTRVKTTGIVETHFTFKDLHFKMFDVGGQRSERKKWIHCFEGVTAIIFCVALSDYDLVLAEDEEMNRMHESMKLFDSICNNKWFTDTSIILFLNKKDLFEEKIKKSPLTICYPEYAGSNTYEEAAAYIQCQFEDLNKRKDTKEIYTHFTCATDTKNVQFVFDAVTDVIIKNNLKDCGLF
# Chain of Cytochrome P450 2D6 (Homo sapiens) (P10635 whole entry, looked up): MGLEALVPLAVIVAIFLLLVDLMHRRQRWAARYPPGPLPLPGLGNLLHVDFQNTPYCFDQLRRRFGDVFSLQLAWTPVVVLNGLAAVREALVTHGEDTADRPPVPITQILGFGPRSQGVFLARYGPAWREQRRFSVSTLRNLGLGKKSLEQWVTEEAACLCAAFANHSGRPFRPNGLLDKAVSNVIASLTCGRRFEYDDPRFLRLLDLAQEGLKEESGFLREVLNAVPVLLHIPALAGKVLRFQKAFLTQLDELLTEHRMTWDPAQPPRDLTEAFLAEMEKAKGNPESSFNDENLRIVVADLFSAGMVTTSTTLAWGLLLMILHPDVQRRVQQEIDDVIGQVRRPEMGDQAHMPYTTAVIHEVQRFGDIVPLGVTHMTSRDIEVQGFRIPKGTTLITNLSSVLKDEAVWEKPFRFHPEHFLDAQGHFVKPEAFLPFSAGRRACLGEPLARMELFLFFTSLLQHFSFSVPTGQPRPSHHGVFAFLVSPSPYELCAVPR
smiles,measurement,setting,value
OC[C@@H]1O[C@@H](n2cnc3cncnc32)[C@@H](O)[C@H]1O,Potency,[1],inactive
same,"activity change, negative = inhibition",[2],-10.9% [at 38 µM]
same,"activity, negative = inhibition",[3],-14.6% [at 38 µM]
same,Potency,[4],> 46 µM
same,Potency,[5],> 46 µM
same,Potency,[6],inactive
same,Potency,[7],inactive
same,outcome,[8],inactive
same,Potency,[9],5.01 µM (active)
same,activation,[10],4.26%
same,Potency,[11],inactive
same,Potency,[12],12.6 µM (active)
same,Potency,[13],inactive
same,Potency,[14],inactive
same,outcome,[15],inactive
same,outcome,[16],inactive
same,outcome,[17],inactive
COCCNC(=O)c1c(N)n(CCC2=CCCCC2)c2nc3ccccc3nc12,"activity change, negative = inhibition",[18],28.7%
same,Potency,[4],> 20.6 µM
same,Potency,[10],10 µM (active)
O=C(/C=C\c1ccc(O)c(O)c1)OCCc1ccccc1,Potency,[1],1 µM (active)
same,"activity change, negative = inhibition",[2],-12.2% [at 38 µM]
same,"activity, negative = inhibition",[3],-10.7% [at 38 µM]
same,Potency,[4],> 46 µM
same,Potency,[5],> 46 µM
same,Potency,[7],inactive
same,outcome,[8],inactive
same,Potency,[19],inactive
same,outcome,[15],inactive
same,Potency,[20],inactive
same,outcome,[16],inactive
same,outcome,[17],inactive
CC[C@]1(O)C[C@H]2CN(CCc3c([nH]c4ccccc34)[C@](C(=O)OC)(c3cc4c(cc3OC)N(C=O)[C@H]3[C@@](O)(C(=O)OC)[C@H](OC(C)=O)[C@@]5(CC)C=CCN6CC[C@]43[C@H]65)C2)C1,Potency,[1],inactive
same,"activity change, negative = inhibition",[2],-8.89% [at 38 µM]
same,"activity, negative = inhibition",[3],-14.3% [at 38 µM]
same,Potency,[4],> 46 µM
same,Potency,[5],> 46 µM
same,Potency,[7],inactive
same,outcome,[8],inactive
same,Potency,[21],3.98 µM (active)
same,Potency,[19],inactive
same,Potency,[22],inactive
same,Potency,[23],inactive
same,Potency,[14],inactive
same,outcome,[15],inactive
same,outcome,[16],inactive
same,outcome,[17],inactive

# — PubChem BioAssay (NCATS)
